Screening data: PubChem, National Center for Advancing Translational Sciences (NCATS)
Shown are actives, neighbours in structure and some others; about 12% of the full set was active somewhere.
Sm TGR block = inhibitors of Schistosoma mansoni thioredoxin glutathione reductase. Q962Y6. purified TGR, DTNB reduction, TNB absorbance 405 nm. Potency, µM (titrated, usually from 114 µM), without a hit: top-dose activity change, negative = inhibition, actives largely listed as inhibitors. hit rate 3% among 360,000. AID 485364; further: on the % scale 0 is the no-effect control and ±100 the full control effect; nearly all actives have a fitted effect of over 60% in size
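TGR 20 nM + NADPH 100 uM (dispensed conc.), cpd preinc 15 min RT; start with NADPH (500 uM addition) then DTNB (15 mM addition). Kinetic TNB absorbance, 405 nm filter. Four-parameter Hill fit across titration.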
Pf growth 96h = inhibits malaria parasite growth, 96 h; P. falciparum luciferase reporter growth, 96 h; Potency, µM (titrated, usually from 28.7 µM), inactives show top-dose activity change, negative = inhibition, actives largely listed as inhibitors; hit rate 6.9% among 320,000; AID 504834; further: on the % scale 0 is the no-effect control and ±100 the full control effect
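Readout is luminescence from an integrated firefly luciferase in P. falciparum. Red cells, 2% hematocrit and 0.05% parasitemia final, were cultured with compound through two parasite generations (96 hours) at 37 C, 5% CO2.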
Pf growth 48h = inhibits P. falciparum growth in the first generation, 48 h; P. falciparum luciferase growth in erythrocytes, 48 h; Potency, µM (titrated, usually from 28.7 µM), without a hit: at the top dose activity change, negative = inhibition, usual class: inhibitors; hit rate 5.9% among 310,000; further: on the % scale 0 is the no-effect control and ±100 the full control effect
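In quantitative HTS format, infected erythrocytes bearing luciferase-reporter parasites were treated for a single generation at 37 C. Luminescence after adding detection reagent served as the growth measure.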
SARS PLP yeast = blocks SARS-CoV papain-like protease in a yeast assay; Potency, µM (doses to about 32.9 µM), for inactives: at the highest dose activity, positive = growth rescue, usual class: activators; S. cerevisiae expressing SARS-CoV PLpro, growth rescue; hit rate 0.19% among 330,000; calls by dose curve; further: 0% is about no effect; nearly all actives have a fitted effect of over 55% in size
An asterisk follows results filed as active; [ ] = remark or other dose. Unless noted, the call rests on the fitted dose curve; in most records, active means well fitted curve in the direction sought with a large enough effect; inconclusive means small, poorly fitted or top-dose-only effect, or another doubt; inactive means no such curve, though single readings can be large; an effect the other way counts as inactive or inconclusive. Potency means the concentration at half of the fitted maximal effect.

For Cc1ccc(C(=O)N/C(=C\c2ccco2)C(=O)NCCCn2ccnc2)cc1 the results were Sm TGR block 1%, Pf growth 96h 9.3µM*, Pf growth 48h 40% and SARS PLP yeast -3%.
`COC(=O)CSc1nc2c(c(-c3ccc(O)cc3)c1C#N)CCCC2` gave Pf growth 96h -23%, Pf growth 48h 4% and SARS PLP yeast -2%.
Screening Cc1cc(Nc2ccc(F)cc2)n2c(nc3ccccc32)c1C#N returned Sm TGR block -2%.
For O=c1oc2ccccc2n1CCCOc1ccccc1Cl the results were Sm TGR block -2%.
Screening COc1ccc(C(=O)NCC(=O)Nc2cccc(S(=O)(=O)NCc3ccco3)c2)cc1OC returned Sm TGR block 45µM*, Pf growth 96h -17%, Pf growth 48h 0% and SARS PLP yeast 0%.
For Cc1ccc(-c2nc(CS(=O)CC(=O)NCc3ccc(Cl)cc3)c(C)o2)cc1 (stereo not drawn) the results were Sm TGR block inconclusive, Pf growth 96h 8% and SARS PLP yeast 18%.
For COc1cccc(C(=O)NC(=S)Nc2cccnc2)c1 the results were Sm TGR block 56µM*, Pf growth 96h -26%, Pf growth 48h 98% and SARS PLP yeast -19%.
For CCOc1cc(CNC(C)(C)C)ccc1OCC(=O)Nc1cccc(C(F)(F)F)c1 the results were Sm TGR block 5%, Pf growth 96h 43%[1.15 µM], Pf growth 48h 6.6µM* and SARS PLP yeast 0%.
CC1CC(C)CN(C(=O)C(C)N(C)CC(=O)Nc2ccccc2Cl)C1 (stereo not drawn) was read as Sm TGR block 1%, Pf growth 96h -39%, Pf growth 48h -28% and SARS PLP yeast 1%.
`O=C(CCN1CCC(c2ccccc2)C1)c1ccccc1` (stereo not drawn) gave Sm TGR block 0%, Pf growth 96h -11%, Pf growth 48h inconclusive and SARS PLP yeast 0%.
`O=C1COc2ccc(S(=O)(=O)N3CCCC3)cc2N1` gave Sm TGR block -1%, Pf growth 96h 3%, Pf growth 48h 21% and SARS PLP yeast -2%.
Screening COc1ccc2c(c1)CC/C(=C\C=C\c1ccccc1OC)C2=O returned Sm TGR block 28µM*, Pf growth 96h inconclusive, Pf growth 48h -11% and SARS PLP yeast 0%.
For COc1cccc(/C=C/c2[nH]c(=O)[nH]c(=O)c2[N+](=O)[O-])c1O the results were Sm TGR block 35µM*, Pf growth 96h 15%, Pf growth 48h -1% and SARS PLP yeast -2%.
Screening C=CCN1C(=O)/C(=C/c2ccc(-c3ccc(F)cc3)o2)SC1=S returned Sm TGR block 25µM*, Pf growth 96h 57%, Pf growth 48h 45% and SARS PLP yeast 0%.
For Cc1cc(C)c(NC(=O)c2cc(C(=O)O)ccc2C(=O)O)c([N+](=O)[O-])c1 the results were Sm TGR block 7%, Pf growth 96h 2.3µM*, Pf growth 48h -5% and SARS PLP yeast -4%.
For CCc1c(C)nc2nc(-c3ccccc3)nn2c1NCc1ccc(C)cc1 the results were Sm TGR block -20%.
`O=C(C[n+]1cc(-c2ccccc2)n2c1CCC2)Nc1nc(-c2ccc(F)cc2)cs1` gave Sm TGR block -3%, Pf growth 96h 10µM*, Pf growth 48h inconclusive and SARS PLP yeast 12%.
CCOC(=O)c1sc(NC(=O)CC)nc1C was read as Sm TGR block 1%, Pf growth 96h 20%, Pf growth 48h -3% and SARS PLP yeast -1%.
Cc1ccc(-c2cc(-c3ccc(Cl)cc3)c(C#N)c(N)n2)o1 was read as Sm TGR block 3.5µM*, Pf growth 48h -13% and SARS PLP yeast -29%.
Cc1ccc(-c2cc(-c3ccc(C)o3)nc(N)c2C#N)cc1 was read as Sm TGR block 3.2µM*, Pf growth 96h inconclusive, Pf growth 48h inconclusive and SARS PLP yeast -27%.
CC(C)c1ccc(OCC(=O)Nc2c(C(=O)c3ccc(F)cc3)oc3ccccc23)cc1 was read as Sm TGR block 0%.
Screening COc1ccc(NC(=O)CSc2nnc(C3CCCCC3)n2N)cc1 returned Sm TGR block 1%, Pf growth 96h 16%, Pf growth 48h 5% and SARS PLP yeast 1%.
`CCCCn1c(N)c(N(CCOC)C(=O)c2ccc(C)o2)c(=O)[nH]c1=O` gave Sm TGR block 7%, Pf growth 96h 11% and Pf growth 48h 3%.
